# Data from PubChem BioAssay (EPA / NIEHS).
# Results filed as inconclusive are left out. Calls of active or inactive are those of the source. How the source made its calls: active means hit-call score of the fitted dose curve at least 0.9, where 1 is the maximum; inconclusive means response in the unintended direction; inactive means score below 0.9.
# Key:
# [1] = biological target: Androgen Receptor/SRC-1 Co-activator, AR (gene 367) (UniProt P10275); assay: OT_AR_ARSRC1_0960: Odyssey Thera (OT) 16-hour HEK293T Protein-Complementation Assay for Androgen Receptor/SRC-1 Co-activator (AID 2283353);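 further: actives raise the signal above DMSO so potency reflects increased AR and SRC-1 complex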
# Summary of the method: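 Sixteen-hour cell assay: Venus halves fused to AR and SRC-1 in HEK293T report binding. Images at 488/635 nm give an N/C ratio in the 488 nm channel over ≥400 cells, analysed as signal increase over DMSO.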
# [2] = biological target: Androgen Receptor/SRC-1 Co-activator, AR (gene 367) (UniProt P10275); assay: OT_AR_ARSRC1_0480: Odyssey Thera (OT) 8-hour HEK293T Protein-Complementation Assay for Androgen Receptor/SRC-1 Co-activator (AID 2283354);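 further: hits raise the complementation signal above DMSO so AC50 marks enhancers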
# Summary of the method: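 After 8 h dosing, stably expressing HEK293T cells with split-Venus AR/SRC-1 fusions were imaged (488, 635nm). The 488nm N/C ratio per image gave the endpoint, analysed in the positive direction against DMSO.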
# [3] = biological target: Estrogen receptor beta (Homo sapiens) (UniProt Q92731); assay: OT_ER_ERbERb_0480: Odyssey Thera (OT) 8-hour HEK293T Protein-Complementation Assay for Estrogen Receptor-beta/-beta Homodimer (AID 2283357);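 further: active means signal gain over DMSO baseline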
# Summary of the method: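 Fluorescence gain from complemented reporter fragments on ER-beta LBD homodimer in HEK293T was quantified against DMSO controls after 8 h treatment, fixation in 4% formaldehyde and Draq5 staining.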
# [4] = biological target: bovine Estrogen Receptor (ER), ESR1 (gene 407238) (UniProt P49884); assay: NVS_NR_bER: NovaScreen (NVS) Nuclear Receptor Binding Assay for bovine Estrogen Receptor (ER) (AID 2283345);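 further: actives lower the bound radioligand count which means they displace the ER ligand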
# Summary of the method: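 Displacement of a radioligand from estrogen receptor in bovine uterine membrane preparations; scintillation signal taken at 18 hours, DMSO as baseline. Single-concentration duplicates (25 uM) preceded concentration-response follow-up of actives.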
# [5] = biological target: Estrogen receptor (Homo sapiens) (UniProt P03372); assay: OT_ER_ERaERa_1440: Odyssey Thera (OT) 24-hour HEK293T Protein-Complementation Assay for Estrogen Receptor-alpha/-alpha Homodimer (AID 2283349);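 further: hits raise fluorescence above DMSO for agonists and antagonists alike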
# Summary of the method: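 Stably transfected HEK293T; ERα LBD homodimer PCA. 24 h dosing, fluorescence intensity read, gain-of-signal vs DMSO.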
# [6] = biological target: Estrogen receptor (Homo sapiens) (UniProt P03372); assay: OT_ER_ERaERa_0480: Odyssey Thera (OT) 8-hour HEK293T Protein-Complementation Assay for Estrogen Receptor-alpha/-alpha Homodimer (AID 2283351);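 further: rise in fluorescence from reassembled reporter fragments on ERα LBD homodimer in nucleus or whole cell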
# Summary of the method: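 Measures ERα LBD (aa 310-547) homodimer complementation in stably transfected HEK293T at 8 h post-dose, with fluorescence intensity quantified on a laser scanning cytometer relative to DMSO controls.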
# [7] = NVS_IC_rCaBTZCHL: NovaScreen (NVS) Ion Channel Assay for Calcium Channel, Type L, Benzothiazepine Site (CaBTZCHL) (AID 2283337)
# Summary of the method: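 Benzothiazepine-site binding was assessed in a tissue-derived, cell-free rat cortical membrane system. After 1.5 h exposure, radioactivity retained on filters was quantified by scintillation; positive and negative controls accompanied every plate.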
# [8] = biological target: rat Peripheral-type Benzodiazepine Receptor (PBR), Tspo (gene 24230) (UniProt P16257); assay: NVS_MP_rPBR: NovaScreen (NVS) Membrane Protein Assay for rat Peripheral-type Benzodiazepine Receptor (PBR) (AID 2283335)
# Summary of the method: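 Single-concentration duplicate screening at 25 uM preceded concentration-series retesting of actives. Binding of a specific radioligand to rat kidney membrane PBR was read by filtration radiodetection after 1 h, with plate-wise positive and negative controls.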
# PGR (gene 5241) = PGR (gene 5241) (UniProt P06401); assay: NVS_NR_hPR: NovaScreen (NVS) Nuclear Receptor Binding Assay for human Progestron Receptor (PR) (AID 2283360);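 further: active means loss of bound radioligand signal versus DMSO baseline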
# Summary of the method: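 T47D-derived receptor preparation, cell-free, with tritiated or iodinated radioligand displacement measured by scintillation 18 h post-dosing. Single 25 uM duplicate screen, then concentration series; signal loss relative to DMSO.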
# [9] = biological target: human Peroxisome Proliferator-activated Receptor alpha (PPARa), PPARA (gene 5465) (UniProt Q07869); assay: NVS_NR_hPPARa: NovaScreen (NVS) Nuclear Receptor Binding Assay for human Peroxisome Proliferator-activated Receptor alpha (PPARa) (AID 2283359);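 further: activity means loss of TR-FRET signal versus DMSO baseline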
# Summary of the method: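 One-hour incubation, cell-free extracted protein, TR-FRET binding readout; signal loss vs DMSO scored. Screen: 25 uM duplicates, confirmatory dose series for actives.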
# [10] = biological target: Retinoic acid receptor alpha (Homo sapiens) (UniProt P10276); assay: NVS_NR_hRARa_Agonist: NovaScreen (NVS) Nuclear Receptor Binding Assay for human Retinoic Acid Alpha Receptor Agonism (RAR) (AID 2283361)
# Summary of the method: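 Compounds screened at 25 uM, duplicate, then in concentration series if active. Detection: TR-FRET gain of signal versus DMSO after 2 h with cell-free extracted RARα.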
# [11] = biological target: Glucocorticoid receptor (Homo sapiens) (UniProt P04150); assay: NVS_NR_hGR: NovaScreen (NVS) Nuclear Receptor Binding Assay for human Glucocorticoid Receptor (GR) (AID 2283363);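 further: activity is loss of specific radioligand binding signal relative to DMSO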
# Summary of the method: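 Single-readout cell-free binding: radioligand plus extracted receptor, 16-hour dosing, filter radiodetection; 25 uM duplicate primary, concentration series secondary.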
# [12] = biological target: rat Mineralocorticoid Receptor (MR), Nr3c2 (gene 25672) (UniProt P22199); assay: NVS_NR_rMR: NovaScreen (NVS) Nuclear Receptor Binding Assay for rat Mineralocorticoid Receptor (MR) (AID 2283355)
# Summary of the method: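 Single-concentration duplicate screen (25 uM) of radioligand binding in adrenalectomized rat brain supernatant; scintillation detection 24 h after dosing. Positive and negative controls ran on each plate, and confirmed actives went to concentration-response.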
# [13] = biological target: human Thyroid Receptor Alpha (TRa), THRA (gene 7067) (UniProt P10827); assay: NVS_NR_hTRa_Antagonist: NovaScreen (NVS) Nuclear Receptor Binding Assay for human Thyroid Receptor Alpha Antagonism (TRa) (AID 2283362);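 further: activity is loss of signal relative to DMSO baseline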
# Summary of the method: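 Extracted protein, cell-free; 1 h incubation after dosing; AlphaLISA chemiluminescence binding readout. DMSO = baseline/neg ctrl; signal loss = activity. Primary: duplicate, 25 uM; secondary: conc. series on actives.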
# [14] = biological target: Retinoic acid receptor alpha (Homo sapiens) (UniProt P10276); assay: NVS_NR_hRAR_Antagonist: NovaScreen (NVS) Nuclear Receptor Binding Assay for human Retinoic Acid Alpha Receptor Antagonism (RAR) (AID 2283358)
# Summary of the method: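 Chemicals were first tested in duplicate at 25 uM, then actives in concentration series, in a cell-free TR-FRET antagonist binding format. Measurements were taken 2 hours after dosing and loss of signal was evaluated against DMSO controls.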
# Sequence of rat Peripheral-type Benzodiazepine Receptor (PBR), Tspo (gene 24230) (P16257 whole entry, looked up): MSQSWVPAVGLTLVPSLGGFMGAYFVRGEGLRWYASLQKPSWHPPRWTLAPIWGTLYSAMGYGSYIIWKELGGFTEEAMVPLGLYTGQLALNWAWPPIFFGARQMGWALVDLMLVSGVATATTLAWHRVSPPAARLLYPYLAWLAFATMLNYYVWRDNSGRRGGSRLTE
# Sequence of Estrogen receptor beta (Homo sapiens) (Q92731 whole entry, looked up, the tested form may be a part): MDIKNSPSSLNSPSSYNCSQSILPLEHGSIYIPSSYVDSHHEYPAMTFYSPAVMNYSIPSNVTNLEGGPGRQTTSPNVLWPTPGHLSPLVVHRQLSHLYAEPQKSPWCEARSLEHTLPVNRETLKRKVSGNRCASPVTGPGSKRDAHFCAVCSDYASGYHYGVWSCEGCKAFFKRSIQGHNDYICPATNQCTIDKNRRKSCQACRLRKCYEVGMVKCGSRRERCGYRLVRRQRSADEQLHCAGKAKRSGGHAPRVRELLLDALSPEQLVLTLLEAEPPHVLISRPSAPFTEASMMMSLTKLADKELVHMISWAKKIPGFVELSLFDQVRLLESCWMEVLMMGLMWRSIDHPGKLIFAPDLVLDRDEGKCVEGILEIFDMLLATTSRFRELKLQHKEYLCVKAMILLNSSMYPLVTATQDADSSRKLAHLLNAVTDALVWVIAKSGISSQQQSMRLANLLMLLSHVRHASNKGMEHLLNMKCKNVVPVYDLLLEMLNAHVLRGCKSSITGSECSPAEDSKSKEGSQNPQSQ
# Sequence of Androgen Receptor/SRC-1 Co-activator, AR (gene 367) (P10275 whole entry, looked up, the tested form may be a part): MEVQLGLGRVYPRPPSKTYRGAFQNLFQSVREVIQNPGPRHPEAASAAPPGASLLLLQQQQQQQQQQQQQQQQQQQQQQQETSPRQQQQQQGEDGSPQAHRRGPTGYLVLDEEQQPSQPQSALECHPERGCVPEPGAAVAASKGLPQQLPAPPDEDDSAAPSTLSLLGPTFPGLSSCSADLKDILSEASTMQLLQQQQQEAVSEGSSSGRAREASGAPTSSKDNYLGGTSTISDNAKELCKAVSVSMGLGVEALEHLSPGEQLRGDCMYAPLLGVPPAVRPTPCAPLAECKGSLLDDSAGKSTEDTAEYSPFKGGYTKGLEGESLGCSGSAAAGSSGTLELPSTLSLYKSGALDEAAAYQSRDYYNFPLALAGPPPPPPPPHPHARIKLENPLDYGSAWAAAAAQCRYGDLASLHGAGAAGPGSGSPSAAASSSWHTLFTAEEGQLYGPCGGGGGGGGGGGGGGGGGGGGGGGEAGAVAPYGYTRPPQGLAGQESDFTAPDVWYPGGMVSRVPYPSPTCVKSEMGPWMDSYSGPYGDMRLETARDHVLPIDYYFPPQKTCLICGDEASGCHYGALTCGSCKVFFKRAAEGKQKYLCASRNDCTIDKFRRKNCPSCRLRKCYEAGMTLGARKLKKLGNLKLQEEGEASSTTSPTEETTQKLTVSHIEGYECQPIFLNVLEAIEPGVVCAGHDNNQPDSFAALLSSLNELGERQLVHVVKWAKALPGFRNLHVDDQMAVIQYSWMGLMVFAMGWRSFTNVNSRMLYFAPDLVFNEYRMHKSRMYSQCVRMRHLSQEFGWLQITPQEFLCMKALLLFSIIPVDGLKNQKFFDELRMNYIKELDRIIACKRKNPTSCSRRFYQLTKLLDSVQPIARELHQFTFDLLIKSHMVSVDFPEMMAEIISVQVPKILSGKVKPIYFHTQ
# Sequence of Retinoic acid receptor alpha (Homo sapiens) (P10276 whole entry, looked up): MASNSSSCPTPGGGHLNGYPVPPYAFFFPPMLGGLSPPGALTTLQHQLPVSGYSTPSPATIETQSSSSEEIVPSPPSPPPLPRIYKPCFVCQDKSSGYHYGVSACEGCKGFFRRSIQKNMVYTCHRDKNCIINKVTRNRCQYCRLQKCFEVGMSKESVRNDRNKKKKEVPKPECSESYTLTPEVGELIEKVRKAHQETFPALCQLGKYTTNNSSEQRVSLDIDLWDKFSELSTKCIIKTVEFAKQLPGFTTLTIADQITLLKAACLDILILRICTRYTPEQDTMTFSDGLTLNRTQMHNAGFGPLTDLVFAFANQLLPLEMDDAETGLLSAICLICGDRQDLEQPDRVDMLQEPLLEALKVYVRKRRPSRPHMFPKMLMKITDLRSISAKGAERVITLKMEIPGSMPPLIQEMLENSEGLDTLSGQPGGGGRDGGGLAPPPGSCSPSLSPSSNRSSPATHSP
# Sequence of Estrogen receptor (Homo sapiens) (P03372 whole entry, looked up, the tested form may be a part): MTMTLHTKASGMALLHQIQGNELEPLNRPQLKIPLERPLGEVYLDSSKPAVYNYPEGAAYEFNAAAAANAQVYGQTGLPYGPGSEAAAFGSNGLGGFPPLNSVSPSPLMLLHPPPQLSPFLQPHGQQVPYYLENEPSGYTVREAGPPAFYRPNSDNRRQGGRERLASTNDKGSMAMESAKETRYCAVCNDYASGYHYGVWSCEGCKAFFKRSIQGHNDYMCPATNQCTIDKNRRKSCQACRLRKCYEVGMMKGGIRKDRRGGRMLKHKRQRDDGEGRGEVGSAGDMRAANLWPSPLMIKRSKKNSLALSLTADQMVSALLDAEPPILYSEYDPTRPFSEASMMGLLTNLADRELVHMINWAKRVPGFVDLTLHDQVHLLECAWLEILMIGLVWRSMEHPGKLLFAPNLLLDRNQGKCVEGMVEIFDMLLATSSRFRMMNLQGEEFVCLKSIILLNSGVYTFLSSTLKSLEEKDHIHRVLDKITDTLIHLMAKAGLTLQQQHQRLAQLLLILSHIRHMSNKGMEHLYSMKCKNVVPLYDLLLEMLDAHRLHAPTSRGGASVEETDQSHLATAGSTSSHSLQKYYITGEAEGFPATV
# Sequence of Glucocorticoid receptor (Homo sapiens) (P04150 whole entry, looked up): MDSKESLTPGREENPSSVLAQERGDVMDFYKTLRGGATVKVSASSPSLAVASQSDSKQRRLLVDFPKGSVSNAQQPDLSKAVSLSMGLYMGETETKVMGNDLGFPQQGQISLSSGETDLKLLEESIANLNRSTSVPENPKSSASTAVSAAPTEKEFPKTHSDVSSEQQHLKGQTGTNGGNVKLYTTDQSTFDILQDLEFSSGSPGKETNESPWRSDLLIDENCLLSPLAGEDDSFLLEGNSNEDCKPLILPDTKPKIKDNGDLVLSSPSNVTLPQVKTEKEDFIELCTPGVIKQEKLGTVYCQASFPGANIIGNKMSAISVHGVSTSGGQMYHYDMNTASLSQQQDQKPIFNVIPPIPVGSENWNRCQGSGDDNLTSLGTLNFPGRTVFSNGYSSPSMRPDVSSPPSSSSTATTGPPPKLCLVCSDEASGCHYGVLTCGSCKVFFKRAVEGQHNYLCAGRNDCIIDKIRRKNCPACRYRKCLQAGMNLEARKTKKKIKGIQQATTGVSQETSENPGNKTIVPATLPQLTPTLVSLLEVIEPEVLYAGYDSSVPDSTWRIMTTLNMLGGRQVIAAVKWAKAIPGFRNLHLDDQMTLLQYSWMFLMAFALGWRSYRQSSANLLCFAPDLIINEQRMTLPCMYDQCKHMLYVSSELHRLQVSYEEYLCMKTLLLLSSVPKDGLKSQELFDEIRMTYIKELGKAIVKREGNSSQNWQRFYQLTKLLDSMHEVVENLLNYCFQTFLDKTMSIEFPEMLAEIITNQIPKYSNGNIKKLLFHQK
# Sequence of human Peroxisome Proliferator-activated Receptor alpha (PPARa), PPARA (gene 5465) (Q07869 whole entry, looked up): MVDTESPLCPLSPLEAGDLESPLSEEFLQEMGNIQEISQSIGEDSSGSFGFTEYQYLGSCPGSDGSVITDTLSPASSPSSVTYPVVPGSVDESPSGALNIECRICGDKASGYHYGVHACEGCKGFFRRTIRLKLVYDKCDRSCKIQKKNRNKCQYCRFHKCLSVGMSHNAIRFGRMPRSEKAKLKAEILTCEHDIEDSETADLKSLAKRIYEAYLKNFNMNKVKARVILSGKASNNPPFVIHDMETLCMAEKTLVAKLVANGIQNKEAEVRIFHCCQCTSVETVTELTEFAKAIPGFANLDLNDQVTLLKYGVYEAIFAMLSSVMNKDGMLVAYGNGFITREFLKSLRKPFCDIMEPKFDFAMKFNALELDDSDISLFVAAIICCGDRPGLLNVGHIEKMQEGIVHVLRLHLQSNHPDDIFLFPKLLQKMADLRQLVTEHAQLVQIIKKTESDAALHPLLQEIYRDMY
# Sequence of human Thyroid Receptor Alpha (TRa), THRA (gene 7067) (P10827 whole entry, looked up): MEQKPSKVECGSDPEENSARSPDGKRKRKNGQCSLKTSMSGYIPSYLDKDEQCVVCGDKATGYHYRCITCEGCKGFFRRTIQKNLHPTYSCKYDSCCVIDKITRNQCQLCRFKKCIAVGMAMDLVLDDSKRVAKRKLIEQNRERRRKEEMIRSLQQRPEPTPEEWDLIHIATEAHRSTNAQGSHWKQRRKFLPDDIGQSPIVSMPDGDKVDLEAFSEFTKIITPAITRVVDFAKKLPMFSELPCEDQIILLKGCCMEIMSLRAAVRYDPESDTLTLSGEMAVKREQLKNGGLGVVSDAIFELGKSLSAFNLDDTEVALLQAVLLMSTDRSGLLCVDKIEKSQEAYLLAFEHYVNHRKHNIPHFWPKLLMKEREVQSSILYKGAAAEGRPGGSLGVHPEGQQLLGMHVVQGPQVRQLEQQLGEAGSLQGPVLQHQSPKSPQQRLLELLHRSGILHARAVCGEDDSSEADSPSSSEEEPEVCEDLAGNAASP
# Sequence of bovine Estrogen Receptor (ER), ESR1 (gene 407238) (P49884 whole entry, looked up): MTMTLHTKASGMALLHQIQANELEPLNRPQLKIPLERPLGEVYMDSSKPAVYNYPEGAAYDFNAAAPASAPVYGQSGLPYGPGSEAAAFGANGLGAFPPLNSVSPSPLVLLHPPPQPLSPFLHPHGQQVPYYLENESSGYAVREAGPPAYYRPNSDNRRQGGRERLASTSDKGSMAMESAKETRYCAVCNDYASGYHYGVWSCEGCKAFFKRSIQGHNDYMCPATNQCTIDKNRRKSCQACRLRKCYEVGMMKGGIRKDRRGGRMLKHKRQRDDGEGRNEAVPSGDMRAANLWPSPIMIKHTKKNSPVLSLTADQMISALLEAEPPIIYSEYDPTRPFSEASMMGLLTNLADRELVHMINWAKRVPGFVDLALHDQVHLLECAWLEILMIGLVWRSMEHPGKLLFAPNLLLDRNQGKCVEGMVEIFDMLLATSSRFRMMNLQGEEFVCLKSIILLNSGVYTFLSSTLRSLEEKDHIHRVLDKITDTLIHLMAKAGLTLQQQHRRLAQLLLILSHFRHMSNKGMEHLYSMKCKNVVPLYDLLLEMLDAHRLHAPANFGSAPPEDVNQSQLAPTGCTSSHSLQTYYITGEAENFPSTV
smiles,measurement,setting,value
CCCCCCCCCCCCCC(=O)OCC(O)CO (centres undefined),outcome,[1],inactive
same,outcome,[2],inactive
same,outcome,[3],inactive
Cc1[nH]c(=O)c(C#N)cc1-c1ccncc1,outcome,[4],inactive
CC(C)NCC(O)COc1ccc(CC(N)=O)cc1 (centres undefined),outcome,[5],inactive
same,outcome,[6],inactive
CCCCOC(=O)CCCCCCCC(=O)OCCCC,outcome,[7],inactive
same,outcome,[3],inactive
CCOc1ccccc1O,outcome,[3],inactive
C=C(C)C(=O)OCCOC1CC2CC1C1C=CCC21 (centres undefined),outcome,[3],inactive
C=CC(=O)OCCCC,outcome,[8],inactive
same,outcome,[3],inactive
CCCCC(CC)COC(C)=O (centres undefined),outcome,[8],inactive
same,outcome,[3],inactive
COc1ccc(CCN2CCC(Nc3nc4ccccc4n3Cc3ccc(F)cc3)CC2)cc1,AC50,[7],2.18 µM (active)
same,outcome,PGR (gene 5241),inactive
CCCCC(CC)COC(=O)c1ccc(O)cc1 (centres undefined),AC50,[8],1.23 µM (active)
same,AC50,[3],0.91 µM (active)
same,outcome,[9],inactive
same,outcome,[10],inactive
same,AC50,[11],3.11 µM (active)
CC(=O)CC(=O)Nc1ccccc1,outcome,[12],inactive
Nc1ccc2cc(S(=O)(=O)O)cc(O)c2c1N=Nc1ccccc1C(F)(F)F,AC50,[8],5.02 µM (active)
same,outcome,[3],inactive
same,AC50,[9],0.155 µM (active)
same,AC50,[13],20 µM (active)
same,AC50,[11],5.65 µM (active)
CCc1cc(Cc2cc(CC)cc(C(C)(C)C)c2O)c(O)c(C(C)(C)C)c1,AC50,[1],10.7 µM (active)
same,AC50,[2],15.8 µM (active)
same,outcome,[3],inactive
BrCc1cccc(Oc2ccccc2)c1,outcome,[1],inactive
same,outcome,[2],inactive
same,AC50,[3],60.7 µM (active)
CCCCCCCCc1ccc(S(=O)(=O)O)cc1,AC50,[14],16.8 µM (active)
